Laboratory results from the supplement of paper PMC10105736.
A number with no mark means an inactive call.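 Rule for the calls: active = MAPPIT score above the 99th percentile of random reference set scores in the same batch; inactive = at or below it.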

Legend:
Assay in all cases: MAPPIT interaction score (arbitrary units); higher = stronger binary interaction signal, active = hit call of the paper
up = settings: MAPPIT configuration: N-N; pair source set: RRS
salr = settings: MAPPIT configuration: N-N; pair source set: Finley_Y2H
tup = settings: MAPPIT configuration: N-N; pair source set: Curagen_low_conf
saturn = settings: MAPPIT configuration: N-C; pair source set: screen_4
sip2 = settings: MAPPIT configuration: N-N; pair source set: Curagen_low_conf
yip2 = settings: MAPPIT configuration: N-N; pair source set: Curagen_high_conf
sw = settings: pair source set: Lit-BM-16
spir = settings: pair source set: RRS
sqd = settings: MAPPIT configuration: N-C; pair source set: Lit-BM-16
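Note: HEK293T cells with Epo stimulation, STAT-responsive firefly luciferase reporter, fold induction versus unstimulated cells divided by the larger fold induction of two negative controls lacking either bait or prey.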

B1: Pgd (protein)
chain: MSGQADIALIGLAVMGQNLILNMDEKGFVVCAYNRTVAKVKEFLANEAKDTKVIGADSLEDMVSKLKSPRKVMLLVKAGSAVDDFIQQLVPLLSAGDVIIDGGNSEYQDTSRRCDELAKLGLLFVGSGVSGGEEGARHGPSLMPGGHEAAWPLIQPIFQAICAKADGEPCCEWVGDGGAGHFVKMVHNGIEYGDMQLICEAYHIMKSLGLSADQMADEFGKWNSAELDSFLIEITRDILKYKDGKGYLLERIRDTAGQKGTGKWTAIAALQYGVPVTLIGEAVFSRCLSALKDERVQASSVLKGPSTKAQVANLTKFLDDIKHALYCAKIVSYAQGFMLMREAARENKWRLNYGGIALMWRGGCIIRSVFLGNIKDAYTSQPELSNLLLDDFFKKAIERGQDSWREVVANAFRWGIPVPALSTALSFYDGYRTAKLPANLLQAQRDYFGAHTYELLGQEGQFHHTNWTGTGGNVSASTYQA
MAPPIT interaction score (up): 0.146

B2: Pof (protein)
chain: MDSKRAALESGDGPDAKRLDTTDDQDKEASGGDGSQVMLAKHVAPYTGHGCTPPMESYLFEPTPAGSQLLPWKTSVDLDNDAELEKPTSDKKPDTAKLSRRELAKMRREHTLRALALERELTNKPGQTPASEVLLVRFPDPEITAPMLAGLSKDIRDVVLPISVAPRYCLVHLKAGADVEATICDINRVRFGTGHLRAELKPFSDEEQAEFIDPCSLYVGNIPFNMTTSAIKAYFANAMRVDIGVLKREKRARYAFVRYASPDQTMEAFKELVDSPLNSRTLTVRYRRLRKRAGMPMVQCATSFQALQSPNGDDDNTDCKVISPPPLESIIISDSDNCSDSSGNGKEDGKRKKKINEQEREIEKLKRQMAEYGAIIKSLQFRQNSLEDTFIPDLTPKVEPSVNPTGCLLGSNAVHLMRDIKKECDYLGIPDPVPATKPTTQAQDDSQKKAKRSCFGRLFTGPFRRGTSAMKTADEYEKDDRLEELYAQLERDPDP
MAPPIT interaction score (salr): 0.283

B3: Fcp3C (protein)
chain: MDGAKAEVFSVSVDTKMGAFKNSLLLLTLLLAIHLEASKIVYKKPLYGNSNIIKDKRIKTKPVKLETSTMSSTGVASSSTTAEEDWPTAVEFVIMTTPASELEASTETIGNNGTTETTVGEAPIIGSSEGSTRSMEPTTASPLMSTNPSSSSSLVSTIPLPPTAGLPVQDNQPVPCTCGVFLSSQIPNGLPTKPLIHQELDHMFPCNAIGRKQCQTKCLETIVQHLPNSANIVCSALGHDCHKERAYLFIKNCHNQWVNTNLQAGREYCCRSGVPYRCPLMG
MAPPIT interaction score (tup): -0.265

B4: ORMDL (protein)
chain: MTSIAGGHGEANPNSSWLSARGFWLAYLLGLLSVHLLFLSVPFVSIPWAWTATNLLHNAAHLYFLHVIKGAPWLSTENDPSRRWTHWEQIDDGVQMTTTRKFLTAVPIVLFLLTCLYTRNNTEHFIPNFISLVVVTLPKLPQFHGVRLFNINKY
MAPPIT interaction score (saturn): 0.115

B5: Mabi (protein)
chain: MEHHQIYRHKKFDMGRKIEKCDLQLKEELISRSGTPCTSRSPFDAANQSVSLGFSDQDADFPPLPKRRRLGSSSSSVSYQSASPIITEAIQDIFKYHVNMVRKFPKKERSPKDQERRNKNTIACRMSRRKKKFDDLQIEQQYKECSDEHLKIAEQSLRARVYLNHLKQLVKQEDHPLVSSRRVPEENTKSNFSIDYLIGGIKQEHA
MAPPIT interaction score (sip2): 0.378

B6: swa (protein)
chain: MSLQDESFPTDELFDQLNNLSSSGARNTWFAEHHKPAVFERDTAPFLEICYADPDFDADGDVANKSAKTCVSDPVGRDQEDEDDYDEDVDGDDHKLGCEKAPLGSGRSSKAVSYQDIHSAYTKRRFQHVTSKVGQYIAEIQAQDQKRRNVKFAGFQRVNSMPESLTPTLQQVYVHDGDFKVDKNCQTHSNSDSNYNSNSNNSSSSFDRLLAENESLQQKINSLRVEAKRLQGFNEYVQERLDRKTDDFVKMKCNFETLRTELSECQQKLRRQQDNSQHHFMYHIRSATSAKATQTDFLVDTIPASGNVLVTPHPLGDLTYNSSKGSIELALLSVAPSARVAQNPVQVQRAIHPQSLDFSSVSTEADGSGSGEHRVETSSRALVRRTPAPNNSETSQPSSNDSAIEVEAHEEERPSSRRQWEQQGELISPRQWGQHEGMYYFDKRNNRVIEVMGFNISQGRNQSHDTIHNQSINDSQTRLLVHSMSMSHLEAHDHFRSKRTTLGSRMLRFLGPCVRCRNGDPLNRSNVTYKDGLPAMPEEEFVDQRNQR
MAPPIT interaction score (yip2): 1.92

B7: DCTN1-p150 (protein)
chain: MSEKNLKVGARVELTGKDLLGTVAYVGMTSFAVGKWVGVVLDEPKGKNSGSIKGQQYFQCDENCGMFVRPTQLRLLEAAPGSRRSIEDVSGATPTAAQPTKARLSSSRTSLSSSRQSLLGSRTQLTTSLSERTASSSSIGPRKSLAPQNSKDKESPSTSLAEGAPAASGGNGAASHASSKRASFVETGFLEILKPQFTPSQPLRSPSFTMPSNSGAEDKVALLEAQKTSAELQAQLADLTEKLETLKQRRNEDKERLREFDKMKIQFEQLQEFRTKIMGAQASLQKELLRAKQEAKDAIEAKEQHAQEMADLADNVEMITLDKEMAEEKADTLQLELESSKERIEELEVDLELLRSEMQNKAESAIGNISGGGDSPGLSTYEFKQLEQQNIRLKETLVRLRDLSAHDKHDIQKLSKELEMKRSEVTELERTKEKLSAKIDELEAIVADLQEQVDAALGAEEMVEQLAEKKMELEDKVKLLEEEIAQLEALEEVHEQLVESNHELELDLREELDLANGAKKEVLRERDAAIETIYDRDQTIVKFRELVQKLNDQLTELRDRNSSNEKESLQDPSLKMVTETIDYKQMFAESKAYTRAIDVQLRQIELSQANEHVQMLTAFMPESFMSRGGDHDSILVILLISRIVFKCDIVVSQTRERFPPVDAITREAVTQGHAVQQYAFKCRLLHYVHSLQCALHQILYGLNSCQPDTLLRAGSSLPEMVAQEKIVDGIIELLKSNQLDENSTTDNIEKCVAFFNAMNSVLLAGEQLLNEIQMIRDCVASLGAACESILSDTAIAKVIIQEAGATSDSVLLIQFLNENMESVRQQVKLIKRRLPSDQHVIKSGLSQHKVEAMRGLAQNISRIMSAMHQATKQSLAAIVSTIESDNAAEHTLPQEKYWALLTASCERIYEQDDRGPTQNFKTLLAQANSDLQLIAQHLLDKEYDIISAANNASNQQKSGAHSTPITQRAQLIKKQLEQKNVLAATLENREADVKQLKVAAKMKQNELSEMQIRKDLAEKKLSVLQNEYEHAVDKWKQKYEETSLQLQLKEKEFEETMDHLQSDIDALESEKSDLRDKLKLNSTTGKVQPGSESHSPHNISLSGNTSTAPGISNVSYSAPAGTAPVVAEEVELLKNAFNQERNQRLRLQAQDMRAKLSQFEPLHVPQPQDQRITALESELTRMKHAWVLSLLQVRSQDSVNSGTRIDAVALQRRNQPVPLKGEISSKASQLASDILTEYLQRKPHRATHGQFASFPTVDVKRVLQI
MAPPIT interaction score (sw; MAPPIT configuration: N-C): 0.412
MAPPIT interaction score (sw; MAPPIT configuration: N-N): -0.153

B8: Acp1 (protein)
chain: MKFAVAVIFTLALAMGVQSSVIPLLSQVAGHGLSYTAVSGPAVVASPWAVPAAHWPAAVNVASWPPAAIHAAAPAVLAAPAPAVVAAHAPSVVVAPVAHSGVYTAQTRGAIHTAPLAGHIQSVASINAAPAPGTL
MAPPIT interaction score (spir; MAPPIT configuration: N-C): 0.0271
MAPPIT interaction score (spir; MAPPIT configuration: N-N): 0.686

B9: Hrb27C (protein)
chain: MEEDERGKLFVGGLSWETTQENLSRYFCRFGDIIDCVVMKNNESGRSRGFGFVTFADPTNVNHVLQNGPHTLDGRTIDPKPCNPRTLQKPKKGGGYKVFLGGLPSNVTETDLRTFFNRYGKVTEVVIMYDQEKKKSRGFGFLSFEEESSVEHVTNERYINLNGKQVEIKKAEPRDGSGGQNSNNSTVGGAYGKLGNECSHWGPHHAPINMMQGQNGQMGGPPLNMPIGAPNMMPGYQGWGTSPQQQQYGYGNSGPGSYQGWGAPPGPQGPPPQWSNYAGPQQTQGYGGYDMYNSTSTGAPSGPSGGGSWNSWNMPPNSAGPTGAPGAGAGTATDMYSRAQAWATGGPSTTGPVGGMPRTGPGNSASKSGSEYDYGGYGSGYDYDYSNYVKQEGASNYGAGPRSAYGNDSSTQPPYATSQAV
MAPPIT interaction score (sqd): 2.4
